Assay outcomes (PubChem)
SMN2 splice enh: increases expression of the SMN2 splice variant; HEK293 SMN2-luciferase splicing reporter, luminescence, 30-36 h; 210,000 compounds, 2.8% hits; Potency, µM (highest dose often 46.1 µM), for the others: at the top dose activity change, positive = activation, most hits filed as activators; note: % of control where 0% means no effect; nearly all actives have a fitted effect of over 55% in size
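qHTS luciferase splicing reporter: luminescence rises when SMN2 exon 7 is included in transfected HEK293 cells. Compound exposure lasted 30-36 h at 37C, with 4.5 mM final sodium butyrate as control, followed by a ONE-Glo read.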
Luc counter: blocks Kinase-Glo luciferase, a counter-screen artifact; Potency, µM (series often up to 38.3 µM), without a hit: top-dose activity change, negative = inhibition, most hits filed as inhibitors; Kinase-Glo luciferase, ATP luminescence, 8 min; 200,000 compounds, 0.28% hits; note: % is set by controls: 0 for no effect and ±100 for the full control effect; nearly all actives have a fitted effect of over 60% in size
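Compound is pinned into ATP-containing buffer (10 uM ATP, imidazole pH 7.2, 7 mM MgCl2). Kinase-Glo luciferase reagent is then added. Light output is recorded following an 8-min room-temperature incubation.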
Rab9 promoter act: Rab9 promoter activation; AID 485297; Potency, µM (titrated, usually from 9.22 µM), for the others: at the top dose activation, negative = inhibition, usual class: activators; Huh7 Rab9 promoter-luciferase reporter, luminescence, 24 h; 320,000 compounds, 2.8% hits; note: % of control where 0% means no effect; nearly all actives have a fitted effect of over 60% in size
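Cell-based reporter: Huh7 stable for Rab9 promoter-driven luciferase, plated in reduced-serum medium with 10% FBS at 1500 cells/well, compound-treated 24 h at 37 °C, luminescence read after 10 min reagent.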
FLuc modulator: firefly luciferase modulation, counter-screen for miR-21 project; P08659; purified FLuc, Km substrates, luminescence inhibition; Potency, µM (highest dose often 57.5 µM), without a hit: top-dose activity change, negative = inhibition, actives largely listed as inhibitors; 360,000 compounds, 6.9% hits; AID 588342;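 note: plate controls were vehicle for no effect and reference inhibitor for full effect; nearly all actives have a fitted effect of over 55% in size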
Target sequence (P08659 whole entry, looked up): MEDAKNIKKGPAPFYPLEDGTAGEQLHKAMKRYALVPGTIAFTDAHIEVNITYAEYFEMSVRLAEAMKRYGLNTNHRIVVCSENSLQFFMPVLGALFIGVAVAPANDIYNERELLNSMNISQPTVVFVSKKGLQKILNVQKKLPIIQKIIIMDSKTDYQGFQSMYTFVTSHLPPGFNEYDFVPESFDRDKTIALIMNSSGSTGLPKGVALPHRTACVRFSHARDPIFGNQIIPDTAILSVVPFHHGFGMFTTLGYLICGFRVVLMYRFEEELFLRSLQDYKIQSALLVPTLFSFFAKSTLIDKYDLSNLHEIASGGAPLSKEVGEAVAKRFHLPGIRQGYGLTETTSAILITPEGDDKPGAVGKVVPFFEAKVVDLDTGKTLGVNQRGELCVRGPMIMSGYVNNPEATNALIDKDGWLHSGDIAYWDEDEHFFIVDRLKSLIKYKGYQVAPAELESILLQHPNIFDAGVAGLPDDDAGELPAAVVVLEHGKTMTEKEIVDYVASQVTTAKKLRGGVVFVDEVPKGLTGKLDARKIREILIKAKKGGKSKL
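Purified P. pyralis luciferase (10nM final) with 10uM D-luciferin and 10uM ATP (Km levels) in 50mM Tris acetate pH 7.5, 10mM Mg acetate, 0.01% Tween-20, 0.05% BSA; qHTS 6-point titration, ~60 µM downward; luminescence read.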
ELG1 genotoxic: inducers of genotoxicity in HEK293T ELG1-luciferase cells; 330,000 compounds, 1.3% hits; Potency, µM (doses to about 46 µM), without a hit: at the top dose activity change, positive = activation, most hits filed as activators; AID 504466; HEK293T ELG1-luciferase reporter, luminescence, 16 h; note: % of control where 0% means no effect; nearly all actives have a fitted effect of over 60% in size
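16 hr compound incubation (37 °C, 5% CO2) of HEK293T cells carrying luciferase-tagged ELG1; luciferase then measured by ONE-Glo luminescence after 30 min at RT.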
NPC1 promoter act: NPC1 promoter activation. Huh7 NPC1 promoter luciferase reporter, 24 h. Potency, µM (titrated, usually from 9.22 µM), for inactives: top-dose activation, most hits filed as activators. 320,000 compounds, 2.4% hits. AID 485313; note: % of control where 0% means no effect; nearly all actives have a fitted effect of over 60% in size
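Readout is luciferase luminescence, reflecting NPC1 promoter activation in stably transfected Huh7 cells after 24 h compound exposure at 37 °C in reduced-serum medium with 10% FBS.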
Starred values were filed as active, the others as inactive; ? = inconclusive; . = no result given; [ ] = dose if it differs, or a comment. In the library only some 7.5% were active in any assay of this set; here they are far more common. Calls come from the whole dose curve; as a rule, active = well fitted curve in the direction sought with a large enough effect; inconclusive = small, poorly fitted or top-dose-only effect, or another doubt; inactive = no such curve, though single readings can be large; an effect the other way counts as inactive or inconclusive. Potency is the fitted concentration of half-maximal effect.

SMILES | SMN2 splice enh | Luc counter | Rab9 promoter act | FLuc modulator | ELG1 genotoxic | NPC1 promoter act
COc1ccc(-c2nnc(SCC(=O)c3cccs3)o2)cc1 | 16% | 8% | 2.2µM* | 2.4µM* | 10µM* | 3.5µM*
COc1ccc(N2CCN(S(=O)(=O)c3csc(C(N)=O)c3)CC2)cc1 | . | . | . | 1% | . | .
Cc1nc(N2CCOCC2)c2c(C(=O)NCCc3ccccc3)c(C)oc2n1 | . | . | . | -10% | . | .
O=C(COC(=O)c1ccccc1F)NC1CCCC1 | . | . | -1% | 24µM* | 1% | -2%
Nc1ccc(Nc2nc3ccccc3[nH]2)cc1 | . | . | 3% | -22% | 0% | 2%
CCCc1cc(C(=O)Nc2cc(C)ccc2O)no1 | . | . | -19% | 2.7µM* | 15µM* | 27%
O=C(Nc1nccs1)c1ccc2ccccc2n1 | . | . | ? | 3.4µM* | ? | 4µM*
CCn1c(/C=C/c2c[nH]c3ccccc23)nc2ccccc2c1=O | . | 1% | 1.4µM* | 5.4µM* | 2.6µM* | 1.6µM*
C/C(=N/NC(=O)c1ccc(Cl)cc1Cl)c1cccnc1 | . | . | 16% | ? | 1% | 2%
Cc1cc(C(=O)Nc2sc3c(c2C#N)CCC(C)C3)no1 (stereo not given) | 14µM* | 1% | 2µM* | 2.7µM* | 2.1µM* | 1.8µM*
COC(=O)C(C)Oc1ccc2cc(-c3ccccc3)c(=O)oc2c1 (stereo not given) | . | . | -4% | 24µM* | 3% | -1%
COc1ccc(/C=N/NC(=O)c2ccc3nc[nH]c3c2)c(OC)c1 | . | . | -2% | 17µM* | -1% | -11%
CNC(=S)N1CCN(c2nc(-c3ccc(Cl)cc3)cs2)CC1 | . | . | -1% | ? | 4% | -6%
Cc1c(CCC(=O)NC2CC2)c(=O)oc2cc(O)ccc12 | . | . | -8% | -1% | -1% | 1%
O=C(C1CCN(S(=O)(=O)Cc2ccccc2)CC1)N1CCN(c2cccc(C(F)(F)F)c2)CC1 | . | . | . | 5% | . | .
CCCOC(=O)C(C)n1nnc2sc(-c3ccccc3)cc2c1=O (stereo not given) | -7% | . | . | ? | . | .
O=C(Cn1c(=O)c2cccn2c2ccccc21)NCc1ccccc1F | . | . | . | -20% | . | .
N#Cc1c(NC(=O)c2cnccn2)sc2c1CCCC2 | 10µM* | -3% | ? | 6µM* | ? | 18%
COc1ccc(N2C(=O)c3ccccc3NC2c2ccc(OC)c(Cn3nnc4ccccc43)c2)cc1 (stereo not given) | 14µM* | 4% | ? | 1% | 13% | ?
Cn1cc(Br)c(-c2cccc(NC(=O)CCC(=O)O)c2)n1 | . | . | 1% | -3% | 2% | 1%
CC1(c2ccccc2)NC(=O)N(CC(=O)Nc2cccc(/C=C/c3ccccn3)c2)C1=O (stereo not given) | . | . | 10% | 19µM* | -8% | 0%
O=c1c2ccccc2oc2ccccc12 | ? | -12% | . | . | . | .
Cc1ccc(NC(=S)NC(=O)C2CC2)c(C)c1 | . | . | ? | 15µM* | 21µM* | ?
Cc1cccc(C(=O)NC2CC3CCCC(C2)N3C(=O)Nc2ccccc2)c1 (stereo not given) | . | . | -4% | 1% | 2% | 2%
Cc1cccc2c(N=NC(=O)c3ccc(NS(=O)(=O)c4cccs4)cc3)c(O)[nH]c12 | . | . | ? | 0.43µM* | 14% | ?
CN(C)Cc1nsc(N(C)C)n1 | -5%[9.22 µM] | -2%[7.66 µM] | . | . | . | .
COc1ccc([N+](=O)[O-])c2c1CCN2C(=O)CC[C@H](N)C(=O)O | . | 2% | . | . | . | .
